Test results published in publication PMC11062922 (Nature Chemical Biology, 2023).
Like-named read-outs stand apart in the source and are kept apart here.

Experiments:
Set-up in all cases: species or system human, MV4-11 + K-562 + COLO205 + SK-N-BE2 + OVCAR-8
DCTPP1 = conditions: read-out: apparent Kd, n = 1
GSK3A = conditions: read-out: apparent Kd; compound concentrations: 100 nM and 1000 nM (sheet 'Samples'), CATDS: 0.126367112680837; n = 1
GSK3B = conditions: read-out: apparent Kd; compound concentrations: 100 nM and 1000 nM (sheet 'Samples'), CATDS: 0.11758336701376999; n = 1
HSP90AA1 = conditions: read-out: apparent Kd; compound concentrations: 100 nM and 1000 nM (sheet 'Samples'), CATDS: 0.187388385432427; n = 1
HSPE1 = conditions: read-out: apparent Kd; compound concentrations: 100 nM and 1000 nM (sheet 'Samples'), CATDS: 0.293791169928867; n = 1
PGK1 = conditions: read-out: apparent Kd; compound concentrations: 100 nM and 1000 nM (sheet 'Samples'), CATDS: 0.43205738676527899; n = 1
PKM = conditions: read-out: apparent Kd; compound concentrations: 100 nM and 1000 nM (sheet 'Samples'), CATDS: 9.7600585068996298E-2; n = 1
JAK2 = conditions: read-out: apparent Kd; compound concentrations:100 nM and 1000 nM (sheet 'Samples'); n = 1
MAPK14 = conditions: read-out: apparent Kd, n = 1
MAPK8 = conditions: read-out: apparent Kd; compound concentrations:100 nM and 1000 nM (sheet 'Samples'); n = 1
MAPK9 = conditions: read-out: apparent Kd; compound concentrations:100 nM and 1000 nM (sheet 'Samples'); n = 1
MAPKAPK2 = conditions: read-out: apparent Kd; compound concentrations:100 nM and 1000 nM (sheet 'Samples'); n = 1
NLK = conditions: read-out: apparent Kd; compound concentrations:100 nM and 1000 nM (sheet 'Samples'); n = 1
PIP4K2C = conditions: read-out: apparent Kd; compound concentrations:100 nM and 1000 nM (sheet 'Samples'); n = 1
DDR1 = conditions: read-out: apparent Kd, compound concentrations: 100 nM and 1000 nM (sheet 'Samples'), n = 1
DDR2 = conditions: read-out: apparent Kd, compound concentrations: 100 nM and 1000 nM (sheet 'Samples'), n = 1
EPHA7 = conditions: read-out: apparent Kd; compound concentrations: 100 nM and 1000 nM (sheet 'Samples'), CATDS: 8.9054165794135901E-2; n = 1
EPHB6 = conditions: read-out: apparent Kd; compound concentrations: 100 nM and 1000 nM (sheet 'Samples'), CATDS: 9.7568833330596599E-2; n = 1
FLT3 = conditions: read-out: apparent Kd, compound concentrations: 100 nM and 1000 nM (sheet 'Samples'), n = 1
FLT4 = conditions: read-out: apparent Kd, compound concentrations: 100 nM and 1000 nM (sheet 'Samples'), n = 1
RET = conditions: read-out: apparent Kd, compound concentrations: 100 nM and 1000 nM (sheet 'Samples'), n = 1
CSNK1D = conditions: read-out: apparent Kd; compound concentrations:100 nM and 1000 nM (sheet 'Samples'); n = 1
CSNK1E = conditions: read-out: apparent Kd; compound concentrations:100 nM and 1000 nM (sheet 'Samples'); n = 1
PIK3CD = conditions: read-out: apparent Kd; compound concentrations:100 nM and 1000 nM (sheet 'Samples'); n = 1
PKN3 = conditions: read-out: apparent Kd; compound concentrations:100 nM and 1000 nM (sheet 'Samples'); n = 1
PDGFRB = conditions: read-out: apparent Kd; compound concentrations: 100 nM and 1000 nM (sheet 'Samples'), CATDS: 0.14329981050248; n = 1
EPHB4 = conditions: read-out: apparent Kd; compound concentrations: 100 nM and 1000 nM (sheet 'Samples'), CATDS: 0.37827965470914299; n = 1
RIPK3 = conditions: read-out: apparent Kd; compound concentrations: 100 nM and 1000 nM (sheet 'Samples'), CATDS: 0.31274412248273797; n = 1
[1] = compound concentrations:100 nM and 1000 nM (sheet 'Samples')

Q: `Cn1cc(C2=C(c3cn(C)c4ccc(Cl)cc34)C(=O)NC2=O)c2ccccc21` [RO0317621-000] was tested. Which potency estimated from few doses (DCTPP1; compound concentrations: 100 nM and 1000 nM (sheet 'Samples'), CATDS: 8.8642199403974303E-2) did it give?
A: The potency estimated from few doses was 2.01 µM.

Q: What about the potency estimated from few doses (GSK3A) of the same compound?
A: Its potency estimated from few doses is 0.423 µM.

Q: What about the potency estimated from few doses (GSK3B) of the same compound?
A: Its potency estimated from few doses is 0.544 µM.

Q: What about the potency estimated from few doses (HSP90AA1) of the same compound?
A: Its potency estimated from few doses is 0.137 µM.

Q: And the potency estimated from few doses (HSPE1)?
A: Its potency estimated from few doses is 0.0528 µM.

Q: What about the potency estimated from few doses (PGK1) of the same compound?
A: Its potency estimated from few doses is 0.0276 µM.

Q: And the potency estimated from few doses (PKM)?
A: The potency estimated from few doses was 1.18 µM.

Q: Which results are given for `Cl.Cn1c(=O)c(Oc2ccc(F)cc2F)cc2cnc(NC3CCS(=O)(=O)CC3)nc21` [RO3308271-001]?
A: potency estimated from few doses (DCTPP1; [1]): 1.31 µM; potency estimated from few doses (JAK2): 0.494 µM; potency estimated from few doses (MAPK14; [1]): 0.0165 µM; potency estimated from few doses (MAPK8): 0.922 µM; potency estimated from few doses (MAPK9): 0.212 µM; potency estimated from few doses (MAPKAPK2): 0.0133 µM; potency estimated from few doses (NLK): 1.22 µM; potency estimated from few doses (PIP4K2C): 1.31 µM

Q: Which potency estimated from few doses (DDR1; CATDS: 0.13274475237022501) does the source give for `Nc1ncnc2occ(-c3ccc(NC(=O)Nc4cccc(C(F)(F)F)c4)cc3)c12` [GW795493X] here?
A: The potency estimated from few doses was 0.405 µM.

Q: What about the potency estimated from few doses (DDR2; CATDS: 0.11447916272035) of the same compound?
A: The potency estimated from few doses was 0.681 µM.

Q: And the potency estimated from few doses (EPHA7)?
A: Its potency estimated from few doses is 2.22 µM.

Q: What about the potency estimated from few doses (EPHB6) of the same compound?
A: Its potency estimated from few doses is 1.35 µM.

Q: And the potency estimated from few doses (FLT3; CATDS: 0.15949914238657301)?
A: The potency estimated from few doses was 0.229 µM.

Q: And the potency estimated from few doses (FLT4; CATDS: 0.353383658165352)?
A: Its potency estimated from few doses is 0.0346 µM.

Q: What about the potency estimated from few doses (RET; CATDS: 0.464290470493195) of the same compound?
A: Its potency estimated from few doses is 0.0216 µM.

Q: With `Cc1cccc2c(-c3ccncc3)c(-c3ccc(F)cc3)nn12.Cl` [GW461487A] as the compound, how does the potency estimated from few doses (CSNK1D) read?
A: Its potency estimated from few doses is 0.605 µM.

Q: What about the potency estimated from few doses (CSNK1E) of the same compound?
A: The potency estimated from few doses was 0.879 µM.

Q: What about the potency estimated from few doses (MAPK14; compound concentrations: 100 nM and 1000 nM (sheet 'Samples'), CATDS: 0.14248163391639501) of the same compound?
A: Its potency estimated from few doses is 0.94 µM.

Q: What about the potency estimated from few doses (MAPKAPK2) of the same compound?
A: The potency estimated from few doses was 0.565 µM.

Q: What about the potency estimated from few doses (PIK3CD) of the same compound?
A: Its potency estimated from few doses is 0.152 µM.

Q: And the potency estimated from few doses (PKN3)?
A: The potency estimated from few doses was 1.42 µM.

Q: For `Cc1c2ccc(N(C)c3ccnc(Nc4cccc(S(N)(=O)=O)c4)n3)cc2nn1C.Cl` [GW771127A], which potency estimated from few doses (DDR1; CATDS: 0.23686059185109401) is on record?
A: Its potency estimated from few doses is 0.397 µM.

Q: And the potency estimated from few doses (DDR2; CATDS: 0.144406437385246)?
A: The potency estimated from few doses was 1.67 µM.

Q: And the potency estimated from few doses (FLT4; CATDS: 0.67629550242263303)?
A: The potency estimated from few doses was 0.0517 µM.

Q: What about the potency estimated from few doses (PDGFRB) of the same compound?
A: Its potency estimated from few doses is 1.72 µM.

Q: What about the potency estimated from few doses (RET; CATDS: 0.185315990587263) of the same compound?
A: The potency estimated from few doses was 0.746 µM.

Q: Which potency estimated from few doses (DDR1; CATDS: 0.527903704232491) does the source give for `COC(=O)Nc1nc2ccc(Oc3ccc(NC(=O)Nc4cccc(Cl)c4)cc3)cc2[nH]1.Cl` [GW589961A] here?
A: The potency estimated from few doses was 0.199 µM.

Q: And the potency estimated from few doses (DDR2; CATDS: 0.19207540013006)?
A: Its potency estimated from few doses is 1.55 µM.

Q: What about the potency estimated from few doses (FLT3; CATDS: 0.237161124657183) of the same compound?
A: Its potency estimated from few doses is 0.874 µM.

Q: And the potency estimated from few doses (RET; CATDS: 0.213543633827599)?
A: The potency estimated from few doses was 1.14 µM.

Q: `NC(=O)c1cc(-c2ccc(F)cc2)cc(-c2ccncc2)c1N` [GSK620503A] was tested. Which potency estimated from few doses (DCTPP1; compound concentrations: 100 nM and 1000 nM (sheet 'Samples'), CATDS: 0.31656078381531599) did it give?
A: The potency estimated from few doses was 1.52 µM.

Q: And the potency estimated from few doses (EPHB4)?
A: The potency estimated from few doses was 1.07 µM.

Q: What about the potency estimated from few doses (RIPK3) of the same compound?
A: Its potency estimated from few doses is 1.56 µM.
